# Data taken from PubChem BioAssay (EPA / NIEHS).
# Active and inactive are the calls of the source. The calls were made as follows: active = hit-call score of the fitted dose curve at least 0.9, where 1 is the maximum; inactive = score below 0.9.
# Columns and labels:
# Settings in all cases: mRNA level, 48 h; actives raise or lower the signal
# [1] = read-out: Tumor necrosis factor receptor superfamily member 6 (Homo sapiens) (UniProt P25445); assay: LTEA_HepaRG_FAS: Life Technologies and Expression Analysis (LTEA) Assay for Fas cell surface death receptor (FAS) using HepaRG (AID 2283447)
# Procedure, shortened: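 FAS transcript level was measured by TaqMan qRT-PCR against three housekeeping genes after 48 h chemical exposure. Cells were HepaRG, 0.5% DMSO vehicle, with a top concentration of 100 uM and half-log dilutions over eight points, in duplicate.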
# [2] = read-out: Fatty acid synthase (Homo sapiens) (UniProt P49327); assay: LTEA_HepaRG_FASN: Life Technologies and Expression Analysis (LTEA) Assay for Fatty Acid Synthase (FASN) using HepaRG (AID 2283448)
# Procedure, shortened: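 Differentiated human HepaRG cells were exposed for 48 h in serum-free induction medium to eight half-log concentrations up to 100 uM in 0.5% DMSO, in duplicate. FASN mRNA was quantified by TaqMan qRT-PCR, normalized to ACTB/GAPDH/POLR2A, and fitted bidirectionally against DMSO.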
# [3] = read-out: Cyclin D2 (CCND2), CCND2 (gene 894); assay: LTEA_HepaRG_CCND2: Life Technologies and Expression Analysis (LTEA) Assay for Cyclin D2 (CCND2) using HepaRG (AID 2283449)
# Procedure, shortened: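 Read-out is CCND2 mRNA level measured by qRT-PCR in human HepaRG liver cells and normalised to three housekeeping genes. Chemicals were applied for 48 h at up to 100 uM, with gain or loss fitted relative to 0.5% DMSO.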
# [4] = read-out: Cyclin Dependent Kinase Inhibitor 1A (CDKN1A), CDKN1A (gene 1026); assay: LTEA_HepaRG_CDKN1A: Life Technologies and Expression Analysis (LTEA) Assay for Cyclin Dependent Kinase Inhibitor 1A (CDKN1A) using HepaRG (AID 2283450)
# Procedure, shortened: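 HepaRG, 48 h dosing, 8-pt half-log series from 100 uM top, 0.5% DMSO vehicle, duplicates. Readout: TaqMan qRT-PCR of CDKN1A transcript, housekeeping-normalized (ACTB, GAPDH, POLR2A). Up/down curve fit relative to DMSO.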
# [5] = read-out: catalase (CAT), CAT (gene 847); assay: LTEA_HepaRG_CAT: Life Technologies and Expression Analysis (LTEA) Assay for catalase (CAT) using HepaRG (AID 2283452)
# Procedure, shortened: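 Expression of CAT was quantified by TaqMan qRT-PCR with ACTB/GAPDH/POLR2A normalization after 48 h chemical exposure of HepaRG. Eight-point half-log series, top 100 uM, in 0.5% DMSO; gain or loss fitted against vehicle.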
# [6] = read-out: flavin-containing dimethylaniline monooxygenases 3 (FMO3), FMO3 (gene 2328); assay: LTEA_HepaRG_FMO3: Life Technologies and Expression Analysis (LTEA) Assay for flavin-containing dimethylaniline monooxygenases 3 (FMO3) using HepaRG (AID 2283453)
# Procedure, shortened: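 HepaRG, 48 h exposure, 8-pt half-log series from 100 uM, 0.5% DMSO vehicle, duplicates; FMO3 transcript by Fluidigm TaqMan qRT-PCR, housekeeping-normalized; gain/loss fit vs DMSO.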
# [7] = read-out: Cytochrome P450 (CYP1A1), CYP1A1 (gene 1543); assay: LTEA_HepaRG_CYP1A1: Life Technologies and Expression Analysis (LTEA) Assay for Cytochrome P450 (CYP1A1) using HepaRG (AID 2283454)
# Procedure, shortened: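 qRT-PCR read-out: CYP1A1 transcript normalized to three housekeeping genes, fitted bidirectionally against 0.5% DMSO vehicle baseline. Human HepaRG cells, 48 h chemical exposure, 8-point half-log series topping at 100 uM.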
# [8] = read-out: CFLAR gene, CFLAR (gene 8837); assay: LTEA_HepaRG_CFLAR: Life Technologies and Expression Analysis (LTEA) Assay for CFLAR gene using HepaRG (AID 2283455)
# Procedure, shortened: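 HepaRG, 48 h exposure, 8-pt conc-response (100 uM top, half-log), 0.5% DMSO vehicle, duplicates. CFLAR expression by qRT-PCR; ACTB/GAPDH/POLR2A normalization; gain or loss fit vs DMSO baseline.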
# [9] = read-out: growth arrest and DNA damage 45 (GADD45A), GADD45A (gene 1647); assay: LTEA_HepaRG_GADD45A: Life Technologies and Expression Analysis (LTEA) Assay for growth arrest and DNA damage 45 (GADD45A) using HepaRG (AID 2283458)
# Procedure, shortened: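 Differentiated HepaRG cells were exposed in duplicate for 48 h in serum-free induction medium to 8-point half-log concentrations up to 100 uM in 0.5% DMSO. GADD45A mRNA was measured by TaqMan qRT-PCR, normalized to ACTB, GAPDH and POLR2A, with bidirectional fitting versus DMSO.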
# [10] = read-out: Forkhead box O3 (FOXO3), FOXO3 (gene 2309); assay: LTEA_HepaRG_FOXO3: Life Technologies and Expression Analysis (LTEA) Assay for Forkhead box O3 (FOXO3) using HepaRG (AID 2283459)
# Procedure, shortened: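 HepaRG, 48 h post-dose; 8 conc., half-log from 100 uM, 0.5% DMSO, duplicates; serum-free induction medium. Readout: FOXO3 mRNA, TaqMan qRT-PCR, housekeeping-normalized. Bidirectional curve fit vs DMSO baseline.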
# [11] = read-out: ABC Transporter (ABCB1), ABCB1 (gene 5243); assay: LTEA_HepaRG_ABCB1: Life Technologies and Expression Analysis (LTEA) Assay for ABC Transporter (ABCB1) using HepaRG (AID 2283460)
# Procedure, shortened: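 Expression of ABCB1 was quantified by qRT-PCR against three housekeeping genes after human HepaRG cultures received test chemicals for 48 hours. Concentrations spanned eight half-log steps topping at 100 uM in 0.5% DMSO; gain or loss of signal was fitted relative to vehicle.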
# [12] = read-out: growth arrest and DNA damage 45 (GADD45B), GADD45B (gene 4616); assay: LTEA_HepaRG_GADD45B: Life Technologies and Expression Analysis (LTEA) Assay for growth arrest and DNA damage 45 (GADD45B) using HepaRG (AID 2283461)
# Procedure, shortened: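 qRT-PCR read-out (Fluidigm TaqMan, housekeeping-normalized) of mRNA change in human HepaRG cells after 48 h chemical exposure; 8-point curve, top 100 uM, half-log steps, 0.5% DMSO vehicle; gain or loss fitted relative to DMSO baseline.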
# [13] = read-out: ABC Transporter (ABCC3), ABCC3 (gene 8714); assay: LTEA_HepaRG_ABCC3: Life Technologies and Expression Analysis (LTEA) Assay for ABC Transporter (ABCC3) using HepaRG (AID 2283462)
# Procedure, shortened: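 qRT-PCR read-out of ABCC3 transcript, normalized to three housekeeping genes (ACTB, GAPDH, POLR2A), after 48 h chemical exposure of human HepaRG cells. Eight half-log concentrations, highest 100 uM, in 0.5% DMSO; gain or loss fitted relative to DMSO baseline.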
# [14] = read-out: Cyclin D1 (CCND1), CCND1 (gene 595); assay: LTEA_HepaRG_CCND1: Life Technologies and Expression Analysis (LTEA) Assay for Cyclin D1 (CCND1) using HepaRG (AID 2283451);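 also: TaqMan qRT-PCR transcript level normalised to ACTB GAPDH and POLR2A housekeeping genes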
# Procedure, shortened: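 qRT-PCR (Fluidigm 96.96 array) read-out of transcript level, housekeeping-normalized (ACTB/GAPDH/POLR2A). HepaRG cells, 48 h chemical exposure, 8-point half-log series from 100 uM, 0.5% DMSO vehicle; gain or loss relative to DMSO baseline.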
# [15] = read-out: Forkhead box O1 (FOXO1), FOXO1 (gene 2308); assay: LTEA_HepaRG_FOXO1: Life Technologies and Expression Analysis (LTEA) Assay for Forkhead box O1 (FOXO1) using HepaRG (AID 2283456)
# Procedure, shortened: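 Readout is FOXO1 transcript level by multiplexed qRT-PCR against three housekeeping genes, curve-fitted in both directions relative to 0.5% DMSO vehicle. Human HepaRG cultures received chemicals for 48 h, up to 100 uM in half-log steps.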
# Chain of Fatty acid synthase (Homo sapiens) (P49327 whole entry, looked up): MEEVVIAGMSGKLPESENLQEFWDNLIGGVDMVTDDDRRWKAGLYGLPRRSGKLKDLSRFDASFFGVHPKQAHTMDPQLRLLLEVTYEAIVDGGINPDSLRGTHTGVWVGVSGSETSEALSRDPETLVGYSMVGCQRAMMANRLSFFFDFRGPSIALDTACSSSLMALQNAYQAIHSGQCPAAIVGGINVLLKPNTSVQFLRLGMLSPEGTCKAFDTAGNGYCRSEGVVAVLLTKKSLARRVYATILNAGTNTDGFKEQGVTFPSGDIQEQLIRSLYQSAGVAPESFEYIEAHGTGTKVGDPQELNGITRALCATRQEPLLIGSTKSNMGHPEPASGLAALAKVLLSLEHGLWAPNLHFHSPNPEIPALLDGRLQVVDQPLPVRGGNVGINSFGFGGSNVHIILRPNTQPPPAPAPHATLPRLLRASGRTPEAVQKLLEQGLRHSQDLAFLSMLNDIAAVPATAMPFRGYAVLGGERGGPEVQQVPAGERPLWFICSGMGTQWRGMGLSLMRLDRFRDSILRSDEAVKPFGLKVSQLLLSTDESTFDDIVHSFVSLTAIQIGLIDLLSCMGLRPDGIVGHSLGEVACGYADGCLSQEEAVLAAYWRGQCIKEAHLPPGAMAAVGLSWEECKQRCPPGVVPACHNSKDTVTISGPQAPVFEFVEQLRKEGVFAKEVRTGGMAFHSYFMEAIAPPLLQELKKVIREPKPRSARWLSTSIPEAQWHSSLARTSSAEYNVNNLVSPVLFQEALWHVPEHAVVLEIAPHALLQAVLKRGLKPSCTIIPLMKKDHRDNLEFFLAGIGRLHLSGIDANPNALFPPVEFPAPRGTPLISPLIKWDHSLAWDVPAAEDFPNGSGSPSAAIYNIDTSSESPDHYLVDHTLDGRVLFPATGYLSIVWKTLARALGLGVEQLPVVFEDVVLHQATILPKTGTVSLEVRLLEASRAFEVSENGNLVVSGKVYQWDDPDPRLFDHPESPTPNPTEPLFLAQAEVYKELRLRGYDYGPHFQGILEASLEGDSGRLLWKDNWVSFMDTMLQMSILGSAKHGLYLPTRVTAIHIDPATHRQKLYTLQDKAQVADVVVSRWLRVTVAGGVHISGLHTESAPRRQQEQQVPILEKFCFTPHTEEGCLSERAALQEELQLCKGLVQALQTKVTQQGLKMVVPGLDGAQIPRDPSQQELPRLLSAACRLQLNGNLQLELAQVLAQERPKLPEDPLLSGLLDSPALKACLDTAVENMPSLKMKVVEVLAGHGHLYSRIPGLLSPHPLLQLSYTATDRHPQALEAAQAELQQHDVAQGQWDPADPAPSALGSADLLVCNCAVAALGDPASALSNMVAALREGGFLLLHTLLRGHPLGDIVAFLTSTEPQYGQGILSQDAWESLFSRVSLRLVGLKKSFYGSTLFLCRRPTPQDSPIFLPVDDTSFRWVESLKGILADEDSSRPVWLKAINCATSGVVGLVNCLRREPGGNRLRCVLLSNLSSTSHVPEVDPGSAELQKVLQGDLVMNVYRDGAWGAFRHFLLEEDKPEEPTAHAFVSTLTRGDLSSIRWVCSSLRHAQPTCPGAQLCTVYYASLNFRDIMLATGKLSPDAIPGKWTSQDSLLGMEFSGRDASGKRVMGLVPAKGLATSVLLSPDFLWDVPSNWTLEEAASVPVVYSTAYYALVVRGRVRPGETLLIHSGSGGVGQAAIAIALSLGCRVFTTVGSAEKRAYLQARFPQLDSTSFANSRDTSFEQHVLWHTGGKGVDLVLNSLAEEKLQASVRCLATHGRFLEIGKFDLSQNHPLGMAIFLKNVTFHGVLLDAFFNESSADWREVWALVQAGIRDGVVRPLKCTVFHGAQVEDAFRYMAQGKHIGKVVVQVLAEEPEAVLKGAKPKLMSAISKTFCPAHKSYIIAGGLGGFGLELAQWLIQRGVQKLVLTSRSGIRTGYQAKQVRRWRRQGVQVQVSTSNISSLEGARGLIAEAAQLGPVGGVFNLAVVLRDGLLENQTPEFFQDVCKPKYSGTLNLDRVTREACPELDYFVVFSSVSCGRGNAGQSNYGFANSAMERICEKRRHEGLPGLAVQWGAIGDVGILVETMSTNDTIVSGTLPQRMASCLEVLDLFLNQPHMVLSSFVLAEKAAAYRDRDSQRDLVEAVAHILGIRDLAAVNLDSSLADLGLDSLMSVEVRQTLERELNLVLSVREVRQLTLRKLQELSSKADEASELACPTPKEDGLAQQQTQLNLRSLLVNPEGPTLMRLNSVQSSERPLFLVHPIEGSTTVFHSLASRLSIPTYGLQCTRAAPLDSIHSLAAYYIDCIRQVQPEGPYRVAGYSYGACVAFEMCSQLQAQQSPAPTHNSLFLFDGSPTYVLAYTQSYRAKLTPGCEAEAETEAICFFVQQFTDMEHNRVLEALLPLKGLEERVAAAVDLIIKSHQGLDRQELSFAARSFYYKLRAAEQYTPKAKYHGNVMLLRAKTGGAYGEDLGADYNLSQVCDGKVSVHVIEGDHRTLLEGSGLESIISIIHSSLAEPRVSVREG
compound,measurement,setting,value
C1=CCCC=CCCC=CCC1,outcome,[1],inactive
same,outcome,[2],inactive
same,outcome,[3],inactive
same,outcome,[4],inactive
same,outcome,[5],inactive
same,outcome,[6],inactive
same,outcome,[7],inactive
same,outcome,[8],inactive
same,outcome,[9],inactive
same,outcome,[10],inactive
same,outcome,[11],inactive
same,outcome,[12],inactive
same,outcome,[13],inactive
Cc1[nH]cnc1C[C@H]1CCc2c(C)c3ccccc3n2C1=O,AC50,[1],69.3 µM (active)
same,AC50,[2],29.9 µM (active)
same,outcome,[4],inactive
same,AC50,[14],79.7 µM (active)
same,AC50,[5],24.3 µM (active)
same,AC50,[6],32 µM (active)
same,AC50,[7],10.7 µM (active)
same,AC50,[8],79.9 µM (active)
same,AC50,[15],75.4 µM (active)
same,AC50,[9],62 µM (active)
same,outcome,[10],inactive
same,AC50,[11],68.5 µM (active)
same,AC50,[12],25.2 µM (active)
same,AC50,[13],10.6 µM (active)
CC1(C)C(=O)N(Br)C(=O)N1Br,outcome,[1],inactive
same,outcome,[2],inactive
same,outcome,[3],inactive
same,outcome,[4],inactive
same,outcome,[5],inactive
same,outcome,[6],inactive
same,AC50,[7],36.8 µM (active)
same,outcome,[8],inactive
same,outcome,[9],inactive
same,outcome,[10],inactive
same,outcome,[11],inactive
same,outcome,[12],inactive
same,outcome,[13],inactive
CC(=O)OC[C@H]1O[C@@](COC(C)=O)(O[C@H]2O[C@H](COC(C)=O)[C@@H](OC(C)=O)[C@H](OC(C)=O)[C@H]2OC(C)=O)[C@@H](OC(C)=O)[C@@H]1OC(C)=O,outcome,[1],inactive
same,outcome,[2],inactive
same,outcome,[3],inactive
same,outcome,[4],inactive
same,outcome,[5],inactive
same,outcome,[6],inactive
same,AC50,[7],47.5 µM (active)
same,outcome,[8],inactive
same,outcome,[9],inactive
same,outcome,[10],inactive
same,outcome,[11],inactive
same,outcome,[12],inactive
same,outcome,[13],inactive
O=C1CCC(N2C(=O)c3ccccc3C2=O)C(=O)N1 (configuration not stated),outcome,[1],inactive
same,outcome,[2],inactive
same,outcome,[3],inactive
same,outcome,[4],inactive
same,outcome,[5],inactive
same,outcome,[6],inactive
same,AC50,[7],67.7 µM (active)
same,outcome,[8],inactive
same,outcome,[9],inactive
same,outcome,[10],inactive
same,outcome,[11],inactive
same,outcome,[12],inactive
same,outcome,[13],inactive
CCOCCOCCOCCO,outcome,[2],inactive
same,outcome,[4],inactive
same,outcome,[5],inactive
same,outcome,[6],inactive
same,outcome,[7],inactive
same,outcome,[8],inactive
same,outcome,[15],inactive
same,outcome,[9],inactive
same,outcome,[10],inactive
same,outcome,[11],inactive
same,outcome,[12],inactive
same,outcome,[13],inactive
CC/C(=C\C(=N/O)C(N)=O)C(C)[N+](=O)[O-] (configuration not stated),outcome,[1],inactive
same,outcome,[2],inactive
same,outcome,[3],inactive
same,outcome,[4],inactive
same,outcome,[5],inactive
same,outcome,[6],inactive
same,AC50,[7],31.9 µM (active)
same,outcome,[8],inactive
same,outcome,[15],inactive
same,outcome,[9],inactive
same,outcome,[10],inactive
same,outcome,[11],inactive
same,outcome,[12],inactive
same,outcome,[13],inactive
